Shown are actives, neighbours in structure and some others; about 6% of the full set was active somewhere.
VDR inh = blocks the human vitamin D receptor; P11473; AID 504847; VDR-SRC2-3 peptide fluorescence polarization, 2 h; 0.93% of 400,000 active; Potency, µM, without a hit: max response, negative = inhibition, most hits filed as inhibitors
Target sequence (P11473 whole entry, looked up): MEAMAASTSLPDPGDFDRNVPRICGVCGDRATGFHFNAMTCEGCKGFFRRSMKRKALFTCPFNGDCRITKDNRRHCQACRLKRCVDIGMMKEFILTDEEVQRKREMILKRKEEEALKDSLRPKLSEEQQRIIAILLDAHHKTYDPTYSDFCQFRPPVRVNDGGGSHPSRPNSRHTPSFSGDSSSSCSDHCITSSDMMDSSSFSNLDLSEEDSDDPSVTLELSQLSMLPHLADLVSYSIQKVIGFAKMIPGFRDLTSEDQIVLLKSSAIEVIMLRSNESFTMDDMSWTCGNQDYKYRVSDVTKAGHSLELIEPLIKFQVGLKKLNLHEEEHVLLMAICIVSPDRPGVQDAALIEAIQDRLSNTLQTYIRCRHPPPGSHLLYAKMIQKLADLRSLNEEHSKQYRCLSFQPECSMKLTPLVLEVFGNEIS
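Measured by FP: displacement of SRC2-3 coactivator peptide from VDR by library compounds, following a two-hour ambient incubation.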
Sfp inh = inhibitors of Bacillus subtilis Sfp phosphopantetheinyl transferase | Q9F4F7 | Potency, µM, without a hit: largest response in the series, negative = inhibition, actives largely listed as inhibitors | 3.5% of 310,000 active | AID 1490 | Biochemical Sfp PPTase activity, qHTS;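 also: the enzyme is Sfp with the accession as filed and its product quenches rhodamine fluorescence; 0% = enzyme reaction without inhibitor and -100% = no enzyme wells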
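Fluorescence-quenching assay with 15 nM Sfp, 5 uM rhodamine-CoA and 12.5 uM BHQ-2-labelled ybbR peptide in pH 7.6 Hepes/MgCl2 buffer. Enzyme was pre-incubated with compound for 15 min at room temperature. Rate was taken from the 30-min fluorescence change (525/598 nm).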
Tau fluor counter = counter-screen for tau fibril formation inhibitors | 0.93% of 280,000 active | Potency, µM (top dose mostly 57.7 µM), inactives show at the highest dose activity change, negative = decrease | tau K18 P301L Alexa594 fluorescence, heparin fibrillization | AID 1463; also: nearly all actives have a fitted effect of over 55% in size
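Human tau K18 P301L (15 uM unlabeled, 0.24 uM Alexa 594-labeled) in 100 mM sodium acetate pH 7 with 20 uM heparin, 6 hr at 37 C. ThT 30 uM added, 1 hr ambient; Alexa 594 FP and total fluorescence read at 555/632 nm.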
Tau FP inhib = blocks human tau fibril formation measured by polarization. P10636. K18 P301L tau heparin fibrillization, Alexa594 FP, 6 h. Potency, µM (doses to about 57.7 µM), for inactives: at the highest dose activity, negative = inhibition, usual class: inhibitors. 0.39% of 280,000 active; also: nearly all actives have a fitted effect of over 55% in size
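Human tau K18 […] P301L fragment, 15 uM unlabeled plus 0.24 uM Alexa 594-labeled tau (final), with compound and 20 uM heparin in 100 mM sodium acetate pH 7; 6 hr at 37 C, then Alexa 594 FP read.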
Tau fibril ThT = tau fibrillization inhibition (ThT binding). P10636. recombinant tau K18 P301L (four-repeat tau fragment), heparin-induced fibrillization, ThT fluorescence. Potency, µM (series often up to 57.4 µM), without a hit: at the highest dose activity, negative = inhibition, hits mostly inhibitors. 2.1% of 270,000 active. AID 1460; also: nearly all actives have a fitted effect of over 55% in size
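Aggregation was driven by heparin (20 uM final) acting on recombinant tau […] bearing P301L in 100 mM sodium acetate pH 7; fibrils were detected with Thioflavin T.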
PLK1 PBD inh = blocks phosphopeptide binding to human PLK1 polo-box domain; P53350; 2.8% of 360,000 active; Plk1 PBD binding of FITC phosphopeptide, fluorescence polarization; Potency, µM, without a hit: max response, negative = inhibition, usual class: inhibitors; also: series mostly up to about 57 µM; nearly all actives have a fitted effect of over 65% in size
Numbers without * were called inactive; ? = inconclusive; nt = not tested or not shown; [ ] = dose if it differs, or a comment. Calls follow the shape of the dose curve; as a rule, active = well fitted curve in the direction sought with a large enough effect; inconclusive = small, poorly fitted or top-dose-only effect, or another doubt; inactive = no such curve, though single readings can be large; an effect the other way counts as inactive or inconclusive. Unless noted, % is scaled to controls: 0 for no effect and ±100 for the full control effect; potency is read from the fitted curve at half-maximal effect.

SMILES	VDR inh	Sfp inh	Tau fluor counter	Tau FP inhib	Tau fibril ThT	PLK1 PBD inh
Clc1ccccc1CSc1nc(NCCc2ccccc2)c2ccccc2n1	4%	nt	-18%	-8%	-3%	nt
O=C1C(Cc2ccccc2)Nc2ncnc(N3CCc4ccccc4C3)c2N1Cc1ccccc1 (centres undefined)	-17%	nt	nt	nt	nt	42µM*
O=C(O)CCN1C(=O)C2C3CC(C2C1=O)C1C(c2ccccc2)c2sc(=O)[nH]c2SC31 (centres undefined)	-3%	-23%	-12%	-3%	-18%	-30%
O=C1C=CC(=O)c2c(O)c(N3CCN(CCO)CC3)c(Cl)c(O)c21	8.9µM*	nt	nt	nt	nt	12µM*
COc1ccc(Nc2cc(C(=O)NCCCN3CCN(c4ccccc4F)CC3)c3ccccc3n2)c(OC)c1	-15%	nt	7.1µM*[quencher]	5%	?	nt
Cc1ccc(C)c(OCC(O)CN2C(C)CCCC2C)c1 (centres undefined)	-12%	-7%	6%	4%	-2%	12µM*
CCOc1cc(/C=N\Nc2ccc([N+](=O)[O-])cc2)ccc1OCC(=O)Nc1ccc(C)c(C)c1	8%	-10%	?	12%	2.2µM*	28%
COc1ccc(-c2nc(C#N)c(NCCc3ccccc3)o2)cc1OC	6%	-10%	16µM*[quencher]	?	?	-6%
CCOC(=O)CSc1nc2c(sc(=S)n2-c2ccc(CC)cc2)c(=O)[nH]1	-10%	14%	nt	nt	nt	-25%
O=C(NCc1ccccc1)C1Nc2ccc(OC(F)(F)F)cc2C2C=CCC12 (centres undefined)	-18%	nt	nt	nt	nt	-9%
CCOc1ccc(NC(=O)C2CCCN(S(=O)(=O)c3cccc4nonc34)C2)cc1 (centres undefined)	-9%	nt	-6%	1%	-6%	nt
O=C(Nc1cccc2ccccc12)N1CC=C(c2ccccc2)CC1	-9%	-2%	-15%	-8%	-21%	1%
COc1ccc(-c2cc(C(=O)Nc3ccc(S(=O)(=O)Nc4ncccn4)cc3)c3ccccc3n2)cc1	6%	19%	-6%	-13%	-6%	-14%
COc1ccccc1-c1cc(C(F)(F)F)nc(S(=O)(=O)CCCC(=O)NC(C)C)n1	?	9%	15%	14%	0%	?
CC1=NN(c2ccc(C(=O)O)cc2)C(=O)/C1=C/c1ccc(-c2ccccc2F)o1	nt	-21%	nt	nt	nt	nt
N=C1/C(=C\c2ccc(OC(=O)c3ccccc3)cc2)C(=O)N=C2SC(N3CCOCC3)=NN12	-5%	-15%	nt	nt	nt	24µM*
CCOc1ccc2c(c1)nc(SCC(=O)c1ccc(Br)s1)n2C	89µM*	32µM*	-12%	-2%	?	30µM*
NC(=S)NN=C1c2cc(Cl)ccc2-c2c1cc(Cl)cc2[N+](=O)[O-]	-23%	nt	nt	nt	nt	?
O=C(Nc1ccc(Cl)cc1)Nc1ccc(N2CCCC2)c(S(=O)(=O)Nc2ccccc2Cl)c1	-27%	35%	2.8µM*[quencher]	?	-8%	-5%
CCOc1ccc(-c2nnc(SCC(=O)NCc3ccc(Cl)cc3)o2)cc1	-1%	nt	-4%	-10%	5%	nt
CCOC(=O)C1CCCN(Cc2nc(N)nc(Nc3ccc(OC)cc3)n2)C1 (centres undefined)	-21%	8%	-3%	5%	-7%	27µM*
COc1cc(C=C2C(=O)c3ccccc3C2=O)ccc1O	7%	-9%	-18%	-5%	?	-18%
c1ccc(C(c2nnnn2C2CCCCC2)N2CCc3ccccc3C2)nc1 (centres undefined)	4%	79µM*	-8%	-11%	?	-19%
O=C(Cc1ccccc1)Nc1sc2c(c1C(=O)Nc1ccc(Br)cc1)CCCC2	-27%	nt	-12%	-6%	-6%	nt
Oc1ccc(N2CCN(C(=S)NCCc3ccccc3)CC2)cc1	-8%	11µM*	-27%	13%	14µM*	-29%
CC1CCCC(C)N1C(=O)c1cccc2c1-c1ccccc1/C2=N/O (centres undefined)	-7%	-3%	-18%	-5%	-7%	?
CCOC(=O)c1sc(NCc2ccco2)c(-c2nc3ccccc3s2)c1N	0%	?	?	4%	?	-11%
CCOC(=O)c1c(NC(C)=O)c2c3c(sc2n1Cc1cc(C)ccc1C)CCCC3	2%	nt	16%	-11%	10%	nt
